Experimental data published in paper PMC5540273 (PLoS ONE, 2017).
Where “and” joins values, the source holds several entries; their conditions need not be identical. Identical values can stand only once. Like-named read-outs stand apart in the source and are kept apart here.

Experiments:
VPS34 = system: T1, VPS34; details: concentration: 1 μM, replicates: in singlicate, n = 1
T1 construct: gene PIK3C3

VRK2 = details: concentration: 1 μM, replicates: in singlicate, n = 1
WEE1 = details: concentration: 1 μM, replicates: in singlicate; n = 1
WEE2 = details: concentration: 1 μM, replicates: in singlicate, n = 1
WNK1 = details: concentration: 1 μM, replicates: in singlicate, n = 1
WNK2 = details: concentration: 1 μM, replicates: in singlicate, n = 1
WNK3 = details: concentration: 1 μM, replicates: in singlicate, n = 1
WNK4 = details: concentration: 1 μM, replicates: in singlicate, n = 1
YANK1 = system: T2, YANK1; details: concentration: 1 μM, replicates: in singlicate, n = 1
T2 construct: gene STK32A

YANK2 = system: T3, YANK2; details: concentration: 1 μM, replicates: in singlicate, n = 1
T3 construct: gene STK32B
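Further: KINOMEscan kinase panel screen.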

| Structure (SMILES) | %Inh (VPS34) | %Inh (VRK2) | %Inh (WEE1) | %Inh (WEE2) | %Inh (WNK1) | %Inh (WNK2) | %Inh (WNK3) | %Inh (WNK4) | %Inh (YANK1) | %Inh (YANK2) | %Inh (VPS34; 1 µM) | %Inh (WEE2; 1 µM) | %Inh (WNK1; 1 µM) | %Inh (WNK3; 1 µM) | %Inh (WNK4; 1 µM) | %Inh (YANK1; 1 µM) | %Inh (YANK2; 1 µM) | %Inh (VRK2; 1 µM) | %Inh (WNK2; 1 µM) |
| --- | --- | --- | --- | --- | --- | --- | --- | --- | --- | --- | --- | --- | --- | --- | --- | --- | --- | --- | --- |
| O=c1cc(N2CCOCC2)nc2n(Cc3cccc(F)c3)ccn12 [GSK2297430] | 93.9% | 0% | 0% | 9% | 0% | 12% | 8% | 3% | 7% | 14% | – | – | – | – | – | – | – | – | – |
| O=C(NOCC1CC1)c1ccc(F)c(F)c1Nc1ccc(I)cc1Cl | 0% | 0% | 0% | 0% | 0% | 0% | 0% | 0% | 6% | 0% | – | – | – | – | – | – | – | – | – |
| Cl.Oc1cccc(Nc2ccnc3cc(-c4ccncc4)ccc23)c1 [GW494601] | 34% | 6% | 10% | 7% | 0% | 13% | 41% | 46% | 33% | 12% | – | – | – | – | – | – | – | – | – |
| Cc1nnc(-c2ccc3occ(-c4ccc(C(C)O)cc4)c3c2)o1 (stereo not shown) | 18% | 0% | 8% | 7% | 0% | 0% | 0% | 0% | 5% | 2% | – | – | – | – | – | – | – | – | – |
| CN1c2ccc(CNc3ccc(F)cc3)cc2-c2c(cnn2C)S1(=O)=O | 0% | 0% | 2% | 0% | 0% | 0% | 1% | 0% | 0% | 0% | – | – | – | – | – | – | – | – | – |
| Fc1ccc(-c2ncn(CCCN3CCOCC3)c2-c2ccccn2)cc1 [SB-211742] | 20% | 0% | 21% | 11% | 0% | 0% | 5% | 0% | 0% | 0% | – | – | – | – | – | – | – | – | – |
| Cc1cccc(Cn2ccn3c(=O)cc(N4CCOCC4)nc23)c1 [GSK2297542] | 94.6% | 0% | 22% | 22% | 9% | 6% | 12% | 8% | 20% | 0% | – | – | – | – | – | – | – | – | – |
| O=C(NCCNc1ccnc(Nc2ccc(F)cc2)n1)Nc1ccccc1F [GSK1379880] | 0% | 0% | 13% | 3% | 0% | 0% | 4% | 41% | 2% | 0% | – | – | – | – | – | – | – | – | – |
| O=C(Nc1cccc(-c2nn3ncccc3c2-c2ccnc(Nc3cccc(C(F)(F)F)c3)n2)c1)c1c(F)cccc1F [GSK299495] | 0% | 20% | 2% | 24% | 15% | 0% | 44% | 27% | 0% | 15% | – | – | – | – | – | – | – | – | – |
| NS(=O)(=O)c1cccc(-c2ccc3ncc(N4CCOCC4)nc3c2)c1 [GSK1535721] | 87% | 8% | 5% | 8% | 0% | 0% | 24% | 16% | 2% | 3% | – | – | – | – | – | – | – | – | – |
| c1ccc(-c2cc(-c3c[nH]nc3-c3ccccn3)ccn2)cc1 [GW576604] | 18% | 2% | 2% | 0% | 0% | 18% | 0% | 11% | 12% | 0% | – | – | – | – | – | – | – | – | – |
| CN(C(=O)c1ccc(-c2cc(-c3c[nH]nc3-c3ccccn3)ccn2)cc1)C1CCOCC1 [GW810083] | 24% | 100% | 0% | 22% | 0% | 0% | 0% | 0% | 0% | 0% | – | – | – | – | – | – | – | – | – |
| Fc1ccc(-c2ncn(CCCN3CCOCC3)c2-c2cccnc2)cc1 [SB-211743] | 0% | 20% | 0% | 0% | 8% | 0% | 0% | 0% | 0% | 0% | – | – | – | – | – | – | – | – | – |
| COc1ccc(COc2cc(-n3cnc4ccccc43)sc2C(N)=O)cc1 [GSK1024304] | 40% | 0% | 0% | 2% | 0% | 0% | 12% | 13% | 6% | 0% | – | – | – | – | – | – | – | – | – |
| [2H]C([2H])(c1cccc(C(F)(F)F)c1C)n1ccn2c(=O)nc(N3CCOCC3)cc12 [GSK2336394] | 0% | 0% | 9% | 10% | 7% | 0% | 28% | 36% | 11% | 0% | – | – | – | – | – | – | – | – | – |
| Cl.Cl.Cl.Fc1ccc(-c2ncn(C3CCNCC3)c2-c2ccnc(Nc3ccccc3)n2)cc1 [SB-238039] | – | 100% | 0% | – | – | 0% | – | – | – | – | 44% and 8% | 0% and 24% | 30% and 0% | 26% and 0% | 30% and 0% | 95.6% and 93.7% | 94.1% and 88% | – | – |

| Structure (SMILES) | %Inh (VPS34) | %Inh (VRK2) | %Inh (WEE1) | %Inh (WEE2) | %Inh (WNK1) | %Inh (WNK2) | %Inh (WNK3) | %Inh (WNK4) | %Inh (YANK1) | %Inh (YANK2) | %Inh (VPS34; 1 µM) | %Inh (WEE2; 1 µM) | %Inh (WNK1; 1 µM) | %Inh (WNK3; 1 µM) | %Inh (WNK4; 1 µM) | %Inh (YANK1; 1 µM) | %Inh (YANK2; 1 µM) | %Inh (VRK2; 1 µM) | %Inh (WNK2; 1 µM) |
| --- | --- | --- | --- | --- | --- | --- | --- | --- | --- | --- | --- | --- | --- | --- | --- | --- | --- | --- | --- |
| N#Cc1c(N2CCOCC2)sc(-c2ccn[nH]2)c1-c1ccc(Cl)cc1 | 86% | 35% | 0% | 0% | 0% | 4% | 14% | 34% | 0% | 0% | – | – | – | – | – | – | – | – | – |
| Cc1cccc(-c2nc(-c3ccc(S(C)(=O)=O)cc3)sc2-c2ccncc2)c1 | 12% | 0% | 0% | 7% | 0% | 0% | 0% | 0% | 0% | 23% | – | – | – | – | – | – | – | – | – |
| O=C(c1ccc(-c2cc(-c3c[nH]nc3-c3ccccn3)ccn2)cc1)N1CCOCC1 [GW812171] | 9% | 23% | 0% | 0% | 2% | 9% | 4% | 0% | 0% | 63% | – | – | – | – | – | – | – | – | – |
| Cc1nnc(-c2ccc(C)c(-c3ccc(C(=O)Nc4ccc(NS(C)(=O)=O)cc4)cc3)c2)o1 [GW702865] | 0% | 0% | 17% | 0% | 0% | 1% | 35% | 26% | 6% | 0% | – | – | – | – | – | – | – | – | – |
| O=C1NC(=O)C(N2CCc3ccccc32)=C1c1cccc(Cl)c1 [SB-408010] | 0% | 0% | 0% | 4% | 0% | 14% | 0% | 89% | 0% | 19% | – | – | – | – | – | – | – | – | – |
| Cn1ccc2ncnc(Oc3ccc(NC(=O)Nc4ccncc4)c(Cl)c3)c21 | 0% | 0% | 0% | 0% | 0% | 0% | 0% | 0% | 0% | 5% | – | – | – | – | – | – | – | – | – |
| COc1ccc(Nc2nccc(N3CCC(NC(=O)Nc4cccc(C(C)=O)c4)C3)n2)cc1 (stereo not shown) [GSK1379731] | 31% | 95.1% | 6% | 0% | 4% | 6% | 28% | 0% | 0% | 0% | – | – | – | – | – | – | – | – | – |
| Cc1c2ccc(N(C)c3ccnc(Nc4cccc(S(N)(=O)=O)c4)n3)cc2nn1Cc1ccccc1.Cl.Cl [GW787226] | 0% | 0% | 0% | 6% | 0% | 0% | 0% | 0% | 0% | 0% | – | – | – | – | – | – | – | – | – |
| COC(=O)Nc1nc2cc(Oc3ccc(NC(=O)Nc4cc(F)ccc4F)cc3)ccc2[nH]1.Cl [GW701424] | 0% | 30% | 1% | 9% | 12% | 0% | 48% | 58% | 0% | 0% | – | – | – | – | – | – | – | – | – |
| CSc1ccc(-c2cc3ncnc(SCC(=O)O)c3s2)cc1 | 31% | 0% | 0% | 15% | 0% | 0% | 0% | 0% | 0% | 0% | – | – | – | – | – | – | – | – | – |
| c1ccc(-c2n[nH]cc2-c2ccnc3ccccc23)nc1 [GW271431] | 20% | 0% | 9% | 2% | 7% | 11% | 15% | 0% | 19% | 4% | – | – | – | – | – | – | – | – | – |
| Cc1cccc(-c2nc(Nc3ccc4ncsc4c3)c3ccccc3n2)n1 [GW867588] | 0% | 0% | 8% | 6% | 0% | 6% | 31% | 0% | 0% | 0% | – | – | – | – | – | – | – | – | – |
| CCc1ccnc(/C=C/c2n[nH]c3cc(Sc4ccccc4C(=O)NC)ccc23)c1 | 6% | 13% | 0% | 0% | 0% | 39% | 0% | 0% | 0% | 0% | – | – | – | – | – | – | – | – | – |
| NCCNS(=O)(=O)c1ccc(-c2ccnc3[nH]ccc23)cc1 [GSK977617] | – | – | 9% | – | 0% | – | – | – | – | 0% | 90% and 80% | 5% and 15% | – | 8% and 15% | 0% and 5% | 36% and 0% | – | 13% and 7% | 7% and 0% |
| Nc1nccc(-c2c(-c3ccc(F)cc3)ncn2C2CCN(CC(F)(F)F)CC2)n1 [SB-236560] | 58% | 31% | 0% | 0% | 0% | 17% | 35% | 0% | 22% | 0% | – | – | – | – | – | – | – | – | – |
